Screening results: PubChem, several laboratories
CYP2C19 activ: activators of human cytochrome P450 2C19. activation factor at 5 µM. recombinant CYP2C19, luciferin-H EGE luminescence; stronger effect = higher value; 0 = fully inhibited enzyme, 1 = untreated enzyme. 96,000 tested, under 10 active. P33261;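 active = activation factor of at least 2 at 5 µM in the primary screen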;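 also: 0 = wells with 2.5 mM tranylcypromine and 1 = vehicle-only wells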
Target sequence (P33261 whole entry, looked up): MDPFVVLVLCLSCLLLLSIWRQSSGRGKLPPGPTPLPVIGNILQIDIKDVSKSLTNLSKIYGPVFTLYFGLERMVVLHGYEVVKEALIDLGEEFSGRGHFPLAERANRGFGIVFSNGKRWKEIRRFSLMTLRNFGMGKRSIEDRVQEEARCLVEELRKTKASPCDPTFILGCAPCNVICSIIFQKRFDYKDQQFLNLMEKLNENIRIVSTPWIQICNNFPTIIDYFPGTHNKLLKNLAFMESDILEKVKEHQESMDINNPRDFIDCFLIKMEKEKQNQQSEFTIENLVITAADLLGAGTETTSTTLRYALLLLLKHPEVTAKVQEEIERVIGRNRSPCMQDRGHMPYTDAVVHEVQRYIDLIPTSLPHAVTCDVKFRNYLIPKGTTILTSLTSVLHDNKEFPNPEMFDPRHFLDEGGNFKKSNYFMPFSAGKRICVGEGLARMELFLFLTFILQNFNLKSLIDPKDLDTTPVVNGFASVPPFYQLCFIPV
CYP2C9 inhib: blocks human cytochrome P450 2C9; CYP2C9 Supersomes, luciferin-H conversion, luminescence; inhibition, % at 5 µM; 96,000 compounds, 20% hits;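 active = blocking of liver enzyme CYP2C9 beyond about 50% at 5 µM, limit read from the data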
PostGolgi ctrl: yeast control strain growth, post-Golgi counter-screen; efflux-deficient yeast background strain, growth absorbance A615, 16 h; 98,000 compounds, 5% hits; inhibition, % at 10 µM
CYP2C19 inh: inhibitors of human CYP2C19 | AID 778 | CYP2C19 Supersomes, luciferin-H EGE luminescence, 30 min | 96,000 compounds, 21% hits | P33261 | inhibition, % at 5 µM;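 active = CYP2C19 inhibition above a set limit at 5 µM in the primary screen, cut at about 50% in these data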;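 also: plate controls were negative control wells for no effect and 2.5 mM tranylcypromine positive control for full effect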
PostGolgi yeast: growth inhibition of a yeast mutant, post-Golgi transport screen | post-Golgi transport phenotypic cell assay | inhibition, % at 10 µM | 98,000 compounds, 0.9% hits | AID 739;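 also: yeast cells grown in 1536-well plates; yeast grown about 18 h at 30C before absorbance read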
CYP2C9 act: CYP2C9 (human) activation; P11712; recombinant CYP2C9, luciferin-H conversion, luminescence; stronger effect = higher value; factor 1 = untreated enzyme, 0 = blocked; activation factor at 5 µM; 96,000 compounds, 1.4% hits;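 active = activation factor of 2 or more for CYP2C9 at a 5 µM dose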;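 also: 0 = sulfaphenazole-blocked wells and 1 = vehicle-only wells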
* marks the source's active call; other numbers are inactive results; nt = no result shown; ! = not confirmed by another sample. In the library only some 32% were active in any assay of this set; here they are far more common. Rule as the data show it, unless noted: active = inhibition above about 30%; inactive = the rest.

SMILES	CYP2C19 activ	CYP2C9 inhib	PostGolgi ctrl	CYP2C19 inh	PostGolgi yeast	CYP2C9 act
c1ccc2c(c1)oc1c(Nc3ccc4c(c3)OCO4)ncnc12	0.5	45	-1	54*	-4	0.6
CCCC1(c2ccccc2)NC(=O)N(CCN2C(=O)c3ccccc3C2=O)C1=O (configuration not stated)	0.1	38	4	89*	2	0.6
O=C(CCn1c(=O)[nH]c2ccccc2c1=O)Nc1ccccc1	0.5	47	0	53*	5	0.5
CC1(C)Cc2ccccc2-c2nnc(SCC(=O)N3CCc4ccccc43)n21	0.6	53*	-1	41	-1	0.5
Cc1ccc(-c2csc(NC(=O)CSc3nc(C)cc(=O)[nH]3)n2)cc1	0.7	82*	4	27	6	0.2
CCCCNCc1cc(Cl)c(OCCC)c(OCC)c1	0.3	35	18	68*	-28	0.6
O=S(=O)(c1ccc(Cl)s1)N1CCN(c2ncccn2)CC1	0.8	43	7	24	0	0.6
c1ccc(-n2ncc3c(NCCN4CCCCC4)ncnc32)cc1	0.8	14	5	18	7	0.9
CCCCOc1ccc(CSc2n[nH]c(C)n2)cc1	0.6	28	20	38	-1	0.7
COc1ccc(COC(=O)Nc2cc3c(C(F)(F)F)nn(C)c3s2)cc1	0.5	-10	14	49	1	1.1
Cc1cc(NC(=O)COC(=O)c2c(C)nn(-c3ccccc3)c2C)no1	0.7	29	2	26	0	0.7
CC(C)(C)n1ncc2c(=O)n(CC(=O)N3CCCc4ccccc43)cnc21	0.7	10	10	28	-9	0.9
CCCCNC(=O)OCC(CC)NC(=O)OCC(C)C (configuration not stated)	0.8	15	7	25	4	0.9
CCOC(=O)C(C)Oc1ccc2c(C)cc(=O)oc2c1C(C)=O (configuration not stated)	0.4	7	3	58*	33*	0.9
COc1cccc(C2=CC(c3ccc(C)cc3)n3ncnc3N2)c1 (configuration not stated)	0.9	28	0	7	-19	0.7
COC(=O)COc1cccc(NC(=O)COc2ccccc2)c1	1	6	5	3	-2	0.9
Cc1csc(SCC(=O)Nc2ccc(S(=O)(=O)N3CCCC3)cc2)n1	0.4	94*	22	65*	4	0.1
N#Cc1cc(-c2ccccc2)nnc1Sc1ccc(Cl)cc1	1.1	-2	0	-9	2	1
O=C(CNCCC1=CCCCC1)Nc1ccc(N2CCCCCC2)cc1	1	2	100*	0	-1	1
CCOc1cc(Br)c(C(=O)O)cc1OC	1.1	-6	7	-14	-7	1.1
COC(=O)c1ccc(NC(=O)c2cccc(Cl)c2)o1	0.8	25	8	18	16	0.7
CCOC(=O)CSc1ncnc2c1cnn2-c1ccc(Cl)cc1	1.1	-9	-3	-12	5	1.1
O=C1C=C(NCc2ccco2)CC(c2ccc(Cl)cc2)C1 (configuration not stated)	0.4	32	41*	62*	nt	0.7
O=S(=O)(Nc1ncccn1)c1ccc(Nc2ncnc3ccccc23)cc1	0.7	-9	0	32	3	1.1
CC1Cc2ccccc2N1S(=O)(=O)c1cccc(C(=O)OCC(=O)NC2CCS(=O)(=O)C2)c1 (configuration not stated)	0.4	63*	-11	60*	-4	0.4
SMILES	CYP2C19 activ	CYP2C9 inhib	PostGolgi ctrl	CYP2C19 inh	PostGolgi yeast	CYP2C9 act
CN1/C(=C\C(=O)COc2ccc3c(c2)OCO3)C(C)(C)c2ccccc21	0.8	87*	16	24	0	0.1
CS(=O)(=O)N(CCC(=O)O)Cc1ccccc1	1.1	-16	26	-12	9	1.2
CC(C)CC(=O)NN(C)c1nc(-c2ccccc2)nnc1C(F)(F)F	0.2	26	-2	78*	-3	0.7
CCOC(=O)CCNC(=O)Nc1ccc2nc(C)n(Cc3cccc(Cl)c3)c(=O)c2c1	0.4	81*	11	62*	-15	0.2
CCCn1c2ccc(/C(C)=N\O)cc2c2cc(/C(C)=N/O)ccc21	1.1	0	7	-8	-2	1
COc1ccc(NC(=O)c2cccs2)cc1O	1	-6	1	0	-4	1.1
Cc1ccccc1NC(=O)Cn1nc(C(F)(F)F)cc1C1CC1	0.3	-8	17	72*	-3	1.1
O=C(CSc1nnnn1-c1ccccc1)NCc1cccs1	0.2	7	5	83*	8	0.9
COC(=O)CCCC(=O)N1CCOCCN(C(=O)CCCC(=O)OC)CCOCC1	1.2	-15	-3	-15	5	1.1
CCN(CC)CCCN1C(=O)c2oc3ccccc3c(=O)c2C1c1cccs1 (configuration not stated)	1.1	24	13	-13	9	0.8
Cc1cccc(-n2ncc3c(NCc4cccs4)ncnc32)c1	0.9	51*	42*	11	6	0.5
CCOC(=O)CC(=O)CSc1nc2ccccc2c(=O)n1-c1ccc(C(=O)NCCOC)cc1	0.3	78*	1	74*	-6	0.2
CCOC(=O)C(Cc1ccccc1)NC(=O)Cn1nnc(-c2ccc(SC)cc2)n1 (configuration not stated)	0.3	15	3	67*	-2	0.9
O=S(=O)(c1ccc(F)cc1)n1ccc(-c2cccc(OCc3ccc(Cl)cc3Cl)c2)n1	0.8	45	8	19	0	0.6
CCn1c(O)c(/C=N/n2cnnc2)sc1=S	0.4	54*	30*	62*	6	0.5
CC1CCc2cc(F)ccc2N1C(=O)c1cnc2sccn2c1=O (configuration not stated)	1	-3	5	-2	-3	1
CC(c1ccco1)N(C(=O)Nc1ccc(Cl)cc1)c1ccccn1 (configuration not stated)	0.2	56*	-5	85*	-2	0.4
CCOC(=O)C1CCCN(CC(=O)Nc2c(C(=O)OC)[nH]c3ccc(C)cc23)C1 (configuration not stated)	0.6	60*	19	43	5	0.4
CC(=O)N1CCC2(CC1)CC(=O)c1cc(OCC(=O)NCc3ccc(C)cc3)ccc1O2	0.6	47	-3	41	-16	0.5
C=CCn1c(N)cc(=O)nc1SCC(=O)N1CCN(c2ccc(F)cc2)CC1	0.8	4	7	20	6	1
Cn1cc(CN2CCc3ccccc3C2)c2ccccc21	0	-40	-2	96*	-4	1.4
COCCCNC(=O)CCCn1c(=O)[nH]c2ccccc2c1=O	1.1	0	-1	-8	3	1
Cc1cc(=O)c2cc(Br)ccc2[nH]1	0.8	52*	3	23	-7	0.5
CS(=O)(=O)N1CCN(C2CCN(Cc3ccccc3)CC2)CC1	1.1	-15	-2	-9	-3	1.2
